Source: PubChem BioAssay (The Scripps Research Institute Molecular Screening Center)
TbREL1 inh: TbREL1 inhibition, primary screen | TbREL1 RNA ligation, FRET fluorescence | inhibition, % at 9.66 µM | P86926 | 89,000 compounds, 0.49% hits;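 active = inhibition above the mean inhibition across all screened compounds plus 3 SD, cut at about 11% in these data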
Target sequence (P86926 whole entry, looked up): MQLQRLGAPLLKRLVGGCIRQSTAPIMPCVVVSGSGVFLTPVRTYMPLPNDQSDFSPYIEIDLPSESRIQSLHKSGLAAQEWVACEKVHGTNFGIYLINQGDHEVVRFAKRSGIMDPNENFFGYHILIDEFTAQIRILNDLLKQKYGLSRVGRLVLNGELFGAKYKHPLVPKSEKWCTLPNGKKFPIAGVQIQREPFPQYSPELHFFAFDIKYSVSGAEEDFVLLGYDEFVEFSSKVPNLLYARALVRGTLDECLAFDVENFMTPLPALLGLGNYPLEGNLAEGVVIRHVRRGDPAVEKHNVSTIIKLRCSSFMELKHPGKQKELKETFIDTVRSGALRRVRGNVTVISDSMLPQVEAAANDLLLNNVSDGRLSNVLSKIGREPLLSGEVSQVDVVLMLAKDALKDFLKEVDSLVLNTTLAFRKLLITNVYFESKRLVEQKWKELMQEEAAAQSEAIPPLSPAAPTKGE
TbREL1 conf: TbREL1 inhibition, confirmation | shares compounds with TbREL1 inh | TbREL1 RNA ligation, FRET fluorescence | inhibition, % at 9.66 µM | 390 compounds, 37% hits | AID 1117282;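 active = mean inhibition across replicates above a set limit taken from the earlier primary screen, cut at about 11% in these data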
A number is an active result; . = inactive. This is one part of a sample in which hits are shown more often than they occur.

SMILES	TbREL1 inh	others
N/C(=N\N=C/c1ccc(-c2ccc(O)c(C(=O)O)c2)o1)N[N+](=O)[O-]	49	TbREL1 conf=17
Cc1cc(N2CCNC[C@H]2C)ccc1N1CCN[C@@H](C)C1	.
CC(C)(C)Cc1nnc(NC(=O)COc2ccc(Cl)cc2Cl)o1	.
CC(C)(C)C(=O)N1Cc2cc(-c3cccc(F)c3)ccc2-n2nncc2C1	.
CCC(C)OC(=O)c1c(N)n(Cc2cccs2)c2nc3ccccc3nc12 (stereo unspecified)	.
Cc1cccn2c(NCC3CCCO3)c(C(C)C)nc12 (stereo unspecified)	.
Cc1cc(N2CCNC[C@H]2C)ccc1N1CC[C@@H](O)C1	.
C=CCN1Cc2ccccc2-n2nncc2C1	.
c1ccc(Cc2cnc(N3CCNCC3)nc2)cc1	.
CCC(C)NC(=O)c1c(N)n(CC2CCCO2)c2nc3ccccc3nc12 (stereo unspecified)	37	TbREL1 conf=29
Cc1cc(O)c2c(c1)C(=O)[C@@]13C(=C2O)C(=O)[C@H]2C(O)[C@@H]1[C@H]1C(O)[C@@H]3C(=O)C3=C(O)c4c(O)cc(C)cc4C(=O)[C@@]312 (stereo partly specified)	32	TbREL1 conf=63
Cn1cc(P(=S)(c2ccccc2)c2ccccc2)c2ccccc21	.
O=C1NC(=O)C(C2CCCCCC2)C(=O)N1	.
COc1ccc(-c2ccc3c(c2)CN(c2cccc(Cl)c2)Cc2cnnn2-3)cc1	15	TbREL1 conf=.
N#CC1c2ccccc2-n2nncc2CN1C(=O)CCc1ccccc1 (stereo unspecified)	.
C[C@@H]1COc2cc(N3CCN(C)CC3)ccc2S(=O)(=O)N1	.
CC(c1ccccc1)n1cc(C(=O)NC2CCCC2)nn1 (stereo unspecified)	.
O=C(NC1CN2CCC1CC2)c1cc(-c2ccc(Cl)cc2)nc2ccccc12 (stereo unspecified)	.
COc1ccc(/C=N/N=C(/N)N[N+](=O)[O-])c(OC)c1	.
Clc1cccc(N2Cc3cc(N4CCOCC4)ccc3-n3nncc3C2)c1	.
Cc1ccc(S(=O)(=O)N2Cc3cc(N4CCOCC4)ccc3-n3nncc3C2)cc1	.
C=CCCC(NC(=O)OCc1ccccc1)P(=O)(Oc1ccccc1)Oc1ccccc1 (stereo unspecified)	.
S=P(c1ccccc1)(c1ccccc1)c1c[n+](Cc2ccccc2)c2ccccn12	.
C[C@H](NC(=O)OCc1ccccc1)[P+](=O)O	.
CN1CCN(c2ccc(NC(=O)C(C)(C)C)cc2)CC1	.
CCC(C)NC(=O)c1c(N)n(CCCOC)c2nc3ccccc3nc12 (stereo unspecified)	44	TbREL1 conf=36
COc1ccc(-n2nnnc2C(c2cccs2)N2CCC(n3c(=O)[nH]c4ccccc43)CC2)cc1 (stereo unspecified)	.
CN1CCN(c2ccc(N)cc2)CC1	17	TbREL1 conf=.
Cc1cc(N2CCNC[C@@H]2C)ccc1N1CCN[C@@H](C)C1	.
COC(=O)[C@@]1(O)c2c(oc3cccc(O)c3c2=O)C=C[C@H]1O	.
